Laboratory results reported in PubChem BioAssay (NCATS).
Results filed as inconclusive are left out. Activity calls are given as the source filed them. Unless noted, calls come from the whole dose curve; as a rule, active = well fitted curve in either direction with a large enough effect (not every such curve was filed as active); inconclusive = small, poorly fitted or top-dose-only effect, or another doubt; inactive = flat fitted curve, though single readings scatter.

Tests used:
[1] = target: Lysosomal acid glucosylceramidase (Homo sapiens) (UniProt P04062); assay: Glucocerebrosidase-p2 (AID 348; in the data active = potency below about 10 µM; note: potency is the fitted concentration of half-maximal effect); conditions: purified GBA, blue fluorogenic substrate, 40 min
How it was run: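 Normal human glucocerebrosidase (0.2 nM) with blue fluorogenic substrate (80 uM final) in citrate/phosphate pH 5.9 with 10mM sodium taurocholate, 0.01% tween-20; 40 min RT, NaOH/glycine stop; fluorescence Ex 365/Em 440; AC50 from a titration from 0.6 nM upwards.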

[2] = AP1 Signaling Pathway (AID 357); conditions: ME-180 AP-1-bla reporter, EGF-induced, beta-lactamase ratio, 5 h; at 7.69 µM (top of the series) unless noted; note: % is set by controls: 0 for no effect and ±100 for the full control effect
How it was run: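 Titration-series screen for positive or negative modulators of EC50 EGF-induced signaling in ME-180 cells carrying an AP-1-driven beta-lactamase reporter. After 5 hours at 37 degrees Celsius, CCF4 460nm/530nm emission ratio gave %Activity; AC50 values derived.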

[3] = target: Cytochrome P450 1A2 (Homo sapiens) (UniProt P05177); assay: p450-cyp1a2 (AID 410; calls by dose curve; note: potency is the fitted concentration of half-maximal effect;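 for activity change, negative = inhibition: -100% = full effect of reference inhibitor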); conditions: recombinant CYP1A2, luciferin-ME demethylation, luminescence; series mostly up to 57 µM
How it was run: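 Luminescent demethylation readout: Luciferin-ME (100uM, equal to Km) turned over by 20nM CYP1A2 for 60 min at room temperature after NADPH regeneration addition, following 10 min compound preincubation. Normalization used 57 uM furafylline as full inhibition.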

[4] = NFAT Signaling Pathway (AID 444); conditions: Jurkat NFAT-bla M1, carbachol, beta-lactamase ratio, 5 h; at 7.69 µM (top of the series) unless noted;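 note: carbachol stimulus at about its EC50 of 1 µM final; % is set by controls: 0 for no effect and ±100 for the full control effect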
How it was run: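 Jurkat cells with NFAT-driven β-lactamase reporter and co-expressed M1 receptor, stimulated with carbachol (final 1 uM, ~EC50), compound titration, 5 h at 37 °C. CCF4 loaded 1 h at RT; 460/530 nm ratio gave %activity and AC50.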

[5] = Stat Signaling Pathway (AID 446); conditions: ME-180 SIE beta-lactamase reporter, IL-6 stimulated, 5 h; at 7.69 µM (top of the series) unless noted;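 note: ME-180 cervical cancer cells given 40 pM IL-6 alongside compound; SIE-controlled beta-lactamase reporter measured as 460/530 nm FRET emission ratio; % is set by controls: 0 for no effect and ±100 for the full control effect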
How it was run: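 Emission at 460 and 530 nm (excitation 405 nm) reports SIE-controlled beta-lactamase in ME-180 cells. Cells received compound with 40 pM IL-6 for 5 hrs at 37 C; data scaled between 300 pM IL-6 and 125 nM JAK-inhibitor controls.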

[6] = target: Glucocorticoid receptor (Homo sapiens) (UniProt P04150); assay: GR-GFP Redistribution (AID 450;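 active = compounds whose dose series gives a full or clear partial fitted curve of increased nuclear translocation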; note: potency is the fitted concentration of half-maximal effect); conditions: U2OS GR-GFP nuclear translocation, laser cytometry, 2 h
[7] = target: Mitogen-activated protein kinase 10 (Mus musculus) (UniProt Q61831); assay: JNK3 AlphaScreen Assay (AID 530); conditions: JNK3 lysate, c-Jun phosphorylation; series mostly up to 57.1 µM;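 note: kinase came from lysate of stimulated human HepG2 cells; signal reports phosphorylation of biotinylated GST-cJun 1-79 at Ser73 with 10 µM ATP; % is set by controls: 0 for no effect and ±100 for the full control effect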
How it was run: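 Activity was read by AlphaScreen after JNK3-containing HepG2 lysate (cytokine pre-activated) phosphorylated biotinylated GST-cJun with 10 uM ATP at room temperature. Phospho-Ser73 cJun antibody with Protein-A acceptor beads provided detection.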

[8] = target: 3',5'-cyclic-AMP phosphodiesterase 4B (Homo sapiens) (UniProt Q07343); assay: qHTS Assay for Inhibitors of PDE-IV (AID 607; active = well fitted activation curve with a large enough effect in the main read-out, with a control signal flat, not every such curve was filed as active; note: % of control where 0% means no effect); conditions: HEK293 ACTOne CNG channel cells, membrane potential fluorescence; series mostly up to 22.9 µM
How it was run: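 The readout is membrane depolarisation from a cAMP-sensing CNG channel, detected with a potential dye at ex 535/em 590. Cells were HEK293-derived (endogenous PDE-IV) at 1000 cells/well, titrated up to 22.9 uM final.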

[9] = target: Cytochrome P450 3A4 (Homo sapiens) (UniProt P08684); assay: qHTS Assay for Activators of Cytochrome P450 3A4 (AID 885; active = well fitted curve in the direction sought with a large enough effect; an effect the other way counts as inactive or inconclusive; note: nearly all actives have a fitted effect of over 65% in size); conditions: recombinant CYP3A4, Luciferin-PPXE luminescence, 60 min; series mostly up to 57.1 µM
How it was run: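 Activators are scored by enhanced luminescence from CYP3A4 conversion of luciferin-PPXE (25uM, equal to KM) to luciferin, after 60 min at RT with an NADPH-regenerating system.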

[10] = Confirmation and Secondary Assay for Modulators of Hemoglobin Beta Chain Splicing at IVS2 654 locus (AID 910; active = well fitted curve in the direction sought with a large enough effect; an effect the other way counts as inactive or inconclusive;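 note: HeLa cells stably carrying EGFP split by mutant beta-globin IVS2-654 intron; % of control where 0% means no effect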); conditions: HeLa EGFP-654 splicing reporter, GFP fluorescence, 48 h; series mostly up to 38.3 µM
How it was run: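 HeLa cells stably expressing EGFP interrupted by β-globin IVS2-654 intron, seeded overnight in Opti-MEM/2% FCS, then treated 2 days at 37 °C. Restored splicing read as total peak GFP intensity per well by laser scanning cytometry (488 nm excitation, 500–520 nm emission); 500 nM antisense PNA as control.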

[11] = qHTS Assay for Identification of Small Molecule Agonists for Hypoxia Response Element Signaling Pathway (AID 914; active = well fitted activation curve with a large enough effect in the signal ratio, with a control signal flat, not every such curve was filed as active; the % refers to the signal ratio; note: % of control where 0% means no effect); conditions: ME-180 (cervical carcinoma) HRE-bla reporter, beta-lactamase ratio, CoCl2, 17 h; activation: stronger effect = higher value
How it was run: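 HRE-bla ME-180 cells with beta-lactamase reporter under hypoxia response element, compounds with EC50 CoCl2 for 17 hours at 37 C. CCF4 substrate, 460nm/530nm emission ratio gave %Activity; AC50 from titration series.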

[12] = Confirmation and Secondary Assay for Modulators of Hemoglobin Beta Chain Splicing at IVS2 705 locus (AID 930; active = well fitted curve in the direction sought with a large enough effect; an effect the other way counts as inactive or inconclusive;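 note: HeLa cells stably expressing the EGFP-705 splicing reporter; GFP fluorescence per well restored by corrected splicing of the IVS2-705 intron in EGFP; % of control where 0% means no effect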); conditions: HeLa EGFP-705 splicing reporter, GFP fluorescence, 48 h; series mostly up to 38.3 µM
How it was run: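 HeLa cells stably carrying EGFP interrupted by mutant beta-globin intron 2 (IVS2-705) treated 2 days at 37C with compound; 500 nM antisense PNA as control. Correct splicing read as total peak GFP intensity per well by laser-scanning cytometry.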

[13] = Primary qHTS for small molecule stabilizers of the endoplasmic reticulum resident proteome: Secreted ER Calcium Modulated Protein (SERCaMP) assay (AID 1508630; active = well fitted curve in the direction sought with a large enough effect; an effect the other way counts as inactive or inconclusive; note: % is set by controls: 0 for no effect and ±100 for the full control effect); conditions: SH-SY5Y GLuc-SERCaMP (Gaussia luciferase released on ER calcium loss) secretion, thapsigargin, luminescence; series mostly up to 38.4 µM
How it was run: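 The SH-SY5Y reporter protocol was run at 3 concentrations up to 38.3 uM (primary) or 11 concentrations (follow-up): 16 h compound, 100 nM thapsigargin for 4 h, then extracellular luciferase luminescence.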

[14] = target: Glucocorticoid receptor (Homo sapiens) (UniProt P04150); assay: GR-EFC Redistribution (AID 451; calls by dose curve; note: potency is the fitted concentration of half-maximal effect); conditions: CHO-K1 GR-EFC translocation, beta-gal luminescence, 2 h
How it was run: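 CHO-K1 cells expressing nuclear EA and GR-ED fragments of b-gal; compounds titrated up to 46 uM final, 2 h at 37 C. GR nuclear translocation read as complemented b-gal luminescence after 1 h RT detection.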

[15] = target: Cytochrome P450 3A4 (Homo sapiens) (UniProt P08684); assay: qHTS Assay for Inhibitors and Substrates of Cytochrome P450 3A4 (AID 884; active = well fitted curve in the direction sought with a large enough effect; an effect the other way counts as inactive or inconclusive; note: potency is the fitted concentration of half-maximal effect; nearly all actives have a fitted effect of over 50% in size); conditions: recombinant CYP3A4, Luciferin-PPXE luminescence; series mostly up to 57.1 µM
How it was run: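 Luminescent readout of luciferin produced by CYP3A4 (20 nM) dealkylation of Luciferin-PPXE, 25 uM (its KM). NADPH-driven reaction ran 60 min at RT after 10 min compound preincubation; data scaled to 57 uM ketoconazole as 100% inhibition.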

[16] = target: Cytochrome P450 2C9 (Homo sapiens) (UniProt P11712); assay: qHTS Assay for Inhibitors and Substrates of Cytochrome P450 2C9 (AID 883; active = well fitted curve in the direction sought with a large enough effect; an effect the other way counts as inactive or inconclusive; note: % is set by controls: 0 for no effect and ±100 for the full control effect; nearly all actives have a fitted effect of over 60% in size); conditions: recombinant CYP2C9, luciferin-H luminescence, 60 min; series mostly up to 57.1 µM
How it was run: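 10nM CYP2C9 + 100uM Luciferin-H (=KM), 25mM KPO4; cpd 10 min 37C; NADPH regen, 60 min 37C; stop/detect with P450 Glo-Buffer 20 min; luminescence. Norm. to 57uM sulphaphenazole as full inhibition.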

[17] = target: Cytochrome P450 2C19 (Homo sapiens) (UniProt P33261); assay: qHTS Assay for Inhibitors and Substrates of Cytochrome P450 2C19 (AID 899; active = well fitted curve in the direction sought with a large enough effect; an effect the other way counts as inactive or inconclusive; note: % is set by controls: 0 for no effect and ±100 for the full control effect; nearly all actives have a fitted effect of over 60% in size); conditions: recombinant CYP2C19, luciferin-H EGE luminescence; series mostly up to 57.1 µM
How it was run: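 Luminescent read-out of luciferin formed from Luciferin-H EGE (10uM, equal to KM). Enzyme 5nM in 50mM KPO4; compound added, 10 min at 37C, then NADPH regenerating system for 60 min at 37C. Full inhibition defined by 57uM ketoconazole.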

Sequence of Lysosomal acid glucosylceramidase (Homo sapiens) (P04062 whole entry, looked up): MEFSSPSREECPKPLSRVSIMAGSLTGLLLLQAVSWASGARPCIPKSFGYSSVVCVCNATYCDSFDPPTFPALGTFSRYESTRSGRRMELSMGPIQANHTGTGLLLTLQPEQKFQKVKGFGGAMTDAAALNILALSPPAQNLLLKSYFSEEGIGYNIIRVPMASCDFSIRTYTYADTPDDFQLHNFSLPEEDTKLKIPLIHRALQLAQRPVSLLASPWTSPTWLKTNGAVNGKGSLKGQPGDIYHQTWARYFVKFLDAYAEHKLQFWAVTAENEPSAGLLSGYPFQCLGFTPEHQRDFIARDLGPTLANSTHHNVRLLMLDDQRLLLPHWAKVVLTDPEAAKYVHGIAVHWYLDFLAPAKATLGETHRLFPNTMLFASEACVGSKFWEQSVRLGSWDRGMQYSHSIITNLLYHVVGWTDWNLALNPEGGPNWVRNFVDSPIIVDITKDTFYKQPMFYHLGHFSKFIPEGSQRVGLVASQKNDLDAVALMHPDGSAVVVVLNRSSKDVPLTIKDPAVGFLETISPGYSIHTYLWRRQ
Sequence of Glucocorticoid receptor (Homo sapiens) (P04150 whole entry, looked up, the tested form may be a part): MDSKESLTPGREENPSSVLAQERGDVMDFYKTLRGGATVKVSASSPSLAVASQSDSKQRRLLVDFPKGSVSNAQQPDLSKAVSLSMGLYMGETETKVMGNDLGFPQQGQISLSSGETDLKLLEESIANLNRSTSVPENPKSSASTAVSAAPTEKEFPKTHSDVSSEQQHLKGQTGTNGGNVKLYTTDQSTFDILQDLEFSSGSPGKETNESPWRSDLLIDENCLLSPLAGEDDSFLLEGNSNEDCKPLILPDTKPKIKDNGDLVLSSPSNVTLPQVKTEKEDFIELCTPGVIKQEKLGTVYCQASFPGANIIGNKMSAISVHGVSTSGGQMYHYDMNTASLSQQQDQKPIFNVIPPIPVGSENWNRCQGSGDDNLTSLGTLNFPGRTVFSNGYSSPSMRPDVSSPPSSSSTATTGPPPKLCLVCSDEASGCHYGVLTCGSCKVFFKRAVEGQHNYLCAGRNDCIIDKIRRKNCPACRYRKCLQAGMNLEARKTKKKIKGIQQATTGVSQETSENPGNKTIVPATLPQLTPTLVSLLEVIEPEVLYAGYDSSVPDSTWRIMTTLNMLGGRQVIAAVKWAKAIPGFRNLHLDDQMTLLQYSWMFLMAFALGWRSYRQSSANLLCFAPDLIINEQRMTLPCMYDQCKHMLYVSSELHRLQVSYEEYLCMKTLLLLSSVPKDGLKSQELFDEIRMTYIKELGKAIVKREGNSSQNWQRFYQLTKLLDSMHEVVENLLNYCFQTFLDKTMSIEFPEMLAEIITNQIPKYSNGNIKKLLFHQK
Sequence of Cytochrome P450 1A2 (Homo sapiens) (P05177 whole entry, looked up): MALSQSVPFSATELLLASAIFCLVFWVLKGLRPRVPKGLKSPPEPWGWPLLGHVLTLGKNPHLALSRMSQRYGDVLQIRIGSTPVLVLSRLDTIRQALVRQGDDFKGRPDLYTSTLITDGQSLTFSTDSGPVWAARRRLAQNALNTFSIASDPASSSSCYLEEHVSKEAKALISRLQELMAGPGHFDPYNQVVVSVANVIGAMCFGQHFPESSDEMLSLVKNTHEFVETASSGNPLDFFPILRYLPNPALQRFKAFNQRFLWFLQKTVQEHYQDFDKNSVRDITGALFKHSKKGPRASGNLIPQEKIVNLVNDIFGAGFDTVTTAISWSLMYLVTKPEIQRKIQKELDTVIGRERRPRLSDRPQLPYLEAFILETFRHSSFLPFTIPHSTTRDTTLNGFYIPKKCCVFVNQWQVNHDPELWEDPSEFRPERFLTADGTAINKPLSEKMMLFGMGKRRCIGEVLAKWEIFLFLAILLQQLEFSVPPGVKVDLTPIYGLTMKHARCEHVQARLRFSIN
Sequence of Cytochrome P450 3A4 (Homo sapiens) (P08684 whole entry, looked up): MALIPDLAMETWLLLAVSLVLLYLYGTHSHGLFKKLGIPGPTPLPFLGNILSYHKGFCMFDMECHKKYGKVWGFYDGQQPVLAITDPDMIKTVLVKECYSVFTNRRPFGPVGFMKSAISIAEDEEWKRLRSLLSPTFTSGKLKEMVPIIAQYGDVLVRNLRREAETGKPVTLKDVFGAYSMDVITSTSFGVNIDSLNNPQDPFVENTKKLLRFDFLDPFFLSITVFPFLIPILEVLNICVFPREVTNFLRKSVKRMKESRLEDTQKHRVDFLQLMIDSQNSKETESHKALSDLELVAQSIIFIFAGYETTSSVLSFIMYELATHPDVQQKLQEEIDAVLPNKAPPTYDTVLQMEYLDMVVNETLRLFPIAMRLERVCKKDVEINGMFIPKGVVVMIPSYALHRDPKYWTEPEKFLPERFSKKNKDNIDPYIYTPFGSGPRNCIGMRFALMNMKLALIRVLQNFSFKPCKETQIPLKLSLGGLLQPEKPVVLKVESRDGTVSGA
Sequence of 3',5'-cyclic-AMP phosphodiesterase 4B (Homo sapiens) (Q07343 whole entry, looked up): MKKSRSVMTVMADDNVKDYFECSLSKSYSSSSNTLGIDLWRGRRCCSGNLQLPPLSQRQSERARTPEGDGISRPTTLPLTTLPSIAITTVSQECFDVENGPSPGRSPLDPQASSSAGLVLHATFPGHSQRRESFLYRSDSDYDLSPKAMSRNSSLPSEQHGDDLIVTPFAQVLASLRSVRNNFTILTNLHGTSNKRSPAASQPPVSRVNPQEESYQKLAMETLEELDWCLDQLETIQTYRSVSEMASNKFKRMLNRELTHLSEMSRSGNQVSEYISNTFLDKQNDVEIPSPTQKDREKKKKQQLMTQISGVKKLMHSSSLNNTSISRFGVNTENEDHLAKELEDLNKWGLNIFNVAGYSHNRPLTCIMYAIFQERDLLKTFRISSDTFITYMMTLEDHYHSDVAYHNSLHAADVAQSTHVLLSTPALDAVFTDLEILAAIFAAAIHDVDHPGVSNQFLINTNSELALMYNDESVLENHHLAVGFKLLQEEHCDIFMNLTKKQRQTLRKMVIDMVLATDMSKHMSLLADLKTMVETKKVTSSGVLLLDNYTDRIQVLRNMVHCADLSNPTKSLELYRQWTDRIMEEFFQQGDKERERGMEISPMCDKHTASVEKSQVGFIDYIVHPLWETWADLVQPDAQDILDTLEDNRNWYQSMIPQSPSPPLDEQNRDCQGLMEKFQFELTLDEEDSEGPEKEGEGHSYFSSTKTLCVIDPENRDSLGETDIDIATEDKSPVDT
Sequence of Cytochrome P450 2C19 (Homo sapiens) (P33261 whole entry, looked up): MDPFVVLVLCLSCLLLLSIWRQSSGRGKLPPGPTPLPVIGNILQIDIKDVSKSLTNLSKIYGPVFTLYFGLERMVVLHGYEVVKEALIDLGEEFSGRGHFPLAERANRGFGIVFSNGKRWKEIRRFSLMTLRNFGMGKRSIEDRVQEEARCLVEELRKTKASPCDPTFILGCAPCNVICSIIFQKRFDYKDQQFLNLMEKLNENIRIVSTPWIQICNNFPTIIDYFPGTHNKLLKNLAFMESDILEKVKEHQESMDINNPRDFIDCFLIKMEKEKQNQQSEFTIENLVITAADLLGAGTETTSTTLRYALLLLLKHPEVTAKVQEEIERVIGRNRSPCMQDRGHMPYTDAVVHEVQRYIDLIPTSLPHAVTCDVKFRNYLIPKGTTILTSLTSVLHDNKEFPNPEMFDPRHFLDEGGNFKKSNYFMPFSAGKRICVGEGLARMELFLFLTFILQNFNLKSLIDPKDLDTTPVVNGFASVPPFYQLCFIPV
Sequence of Cytochrome P450 2C9 (Homo sapiens) (P11712 whole entry, looked up): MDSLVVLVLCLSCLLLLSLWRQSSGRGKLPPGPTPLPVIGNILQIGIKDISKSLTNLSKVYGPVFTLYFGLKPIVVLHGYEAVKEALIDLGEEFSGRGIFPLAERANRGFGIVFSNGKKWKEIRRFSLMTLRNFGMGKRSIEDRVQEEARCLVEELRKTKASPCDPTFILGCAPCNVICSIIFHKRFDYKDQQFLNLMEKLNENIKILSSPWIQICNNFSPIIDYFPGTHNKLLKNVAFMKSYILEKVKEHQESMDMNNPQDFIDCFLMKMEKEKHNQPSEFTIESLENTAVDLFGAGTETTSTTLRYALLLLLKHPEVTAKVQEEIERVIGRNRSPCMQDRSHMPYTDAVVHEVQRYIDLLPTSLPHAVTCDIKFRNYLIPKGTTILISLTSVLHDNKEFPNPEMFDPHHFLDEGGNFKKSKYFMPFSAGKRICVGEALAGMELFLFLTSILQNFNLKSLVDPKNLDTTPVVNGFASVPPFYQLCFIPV

CN1CCN(c2ccnc(-c3cccc(NS(C)(=O)=O)c3)n2)CC1
inactive: Potency [1] > 11.4 µM | activity change, negative = inhibition [2] -6.86% | activity change, negative = inhibition [4] -9.78% | activity, negative = inhibition [5] 7.5% | Potency [6] > 46 µM | Potency [7] | Potency [8] | Potency [9] | Potency [10] | activation [11] 0.356% | outcome [12] | outcome [13]
active: Potency [3] 12.6 µM

CS(=O)(=O)N1CCC[C@@]2(CCN(c3ncccn3)C2)C1
inactive: Potency [1] > 11.4 µM | activity change, negative = inhibition [2] -9.3% | Potency [3] | activity change, negative = inhibition [4] 16.2% | activity, negative = inhibition [5] -19.8% | Potency [14] > 46 µM | Potency [7] | Potency [8] | outcome [13]

CS(=O)(=O)N1CCC2(CCN(Cc3nccs3)CC2)CC1
inactive: Potency [1] > 11.4 µM | activity change, negative = inhibition [2] 3.17% | Potency [3] | activity change, negative = inhibition [4] 9.85% | activity, negative = inhibition [5] -5.91% | Potency [14] > 46 µM | Potency [7] | Potency [8] | outcome [13]

COc1ccc(NC(=O)N2CCC3(CC2)CCN(C(=O)c2ccco2)CC3)cc1
active: Potency [3] 20 µM
inactive: Potency [1] > 11.4 µM | activity change, negative = inhibition [2] -4.61% | activity change, negative = inhibition [4] 3.53% | activity, negative = inhibition [5] -1.71% | Potency [14] > 46 µM | Potency [7] | Potency [8] | outcome [13]

COCC(=O)N1CCC2(CC1)CN(Cc1ccccc1OC)C2
inactive: Potency [1] > 11.4 µM | activity change, negative = inhibition [2] -2.68% | Potency [3] | activity change, negative = inhibition [4] 9.66% | activity, negative = inhibition [5] 14.6% | Potency [14] > 46 µM | Potency [7] | Potency [8] | outcome [13]

COCC(=O)N1CCC2(CCCN(C(=O)Nc3cccc(C#N)c3)C2)CC1
inactive: Potency [1] > 11.4 µM | activity change, negative = inhibition [2] -3.42% | Potency [3] | activity change, negative = inhibition [4] -3.66% | activity, negative = inhibition [5] -1.02% | Potency [14] > 46 µM | Potency [7] | Potency [8] | outcome [13]

O=c1cnc2cnc(OCc3ccccc3)nc2n1Cc1ccc(F)cc1
inactive: Potency [1] > 11.4 µM | activity change, negative = inhibition [2] -29.4% | activity change, negative = inhibition [4] -14.6% | activity, negative = inhibition [5] -21.4% | Potency [6] > 9.22 µM | Potency [7] | Potency [9] | outcome [13]
active: Potency [3] 12.6 µM | Potency [15] 5.01 µM

CS(=O)(=O)N1CCC2(CC1)CN(c1ccc(-c3ccccc3)cc1)C2
inactive: Potency [1] > 11.4 µM | activity change, negative = inhibition [2] -8.52% | Potency [3] | activity change, negative = inhibition [4] -6.69% | activity, negative = inhibition [5] -25.1% | Potency [14] > 46 µM | Potency [7] | Potency [8] | Potency [16] | Potency [17] | outcome [13]
